From ChEMBL document CHEMBL1157539, “Thousands of chemical starting points for antimalarial lead identification” (Nature, 2010)

The compounds below were run on Plasmodium falciparum (assay: GSK_TCMDC: Inhibition of Plasmodium falciparum 3D7 in whole red blood cells, using parasite LDH activity as an index of growth. Test compounds present at 2uM).
Format: functional
With `CC1CCCCC1N(C)C1CCN(CCCNC(=O)C=Cc2cccc(C(F)(F)F)c2)CC1` (centres undefined) the Inhibition was 100%.
`CN(C(=O)Cc1ccc(Cl)c(Cl)c1)C1CCN(CCCCCNC(=O)/C=C/c2ccc(Cl)c(Cl)c2)CC1` was tested, and the Inhibition was 84%.
With `O=C(Nc1cccc(-c2cccc(-c3nc4cc(F)ccc4[nH]3)c2)c1)Nc1ccc2c(c1)OCO2` the Inhibition was 100%.
In the case of `CCn1ncc2c(N3CCCC3=O)cc(C(=O)N[C@@H](Cc3ccccc3)[C@H](O)CNC(C)(C)c3cccc(C(F)(F)F)c3)cc21`, the Inhibition is reported as 98%.

Each compound was assayed on Plasmodium falciparum (assay: GSK_TCMDC: Inhibition of Plasmodium falciparum Dd2 in whole red blood cells, using parasite LDH activity as an index of growth. Test compounds present at 2uM).
Format: functional
`O=C(O)C(F)(F)F.c1cc(CN2CCN(c3ccncc3)CC2)cc(-c2ccc(-c3nc4ccccc4[nH]3)cc2)c1` was tested, and the Inhibition was 100%.
For `O=C(Nc1ccc(I)cc1)Nc1ccc(Cn2ncc(N3CCCNCC3)c(Cl)c2=O)cc1.O=C(O)C(F)(F)F`, the Inhibition was 30%.
`N#Cc1ccc(N(CCOc2ccc(Cl)c(F)c2)Cc2ccccc2C(F)(F)F)cc1C(F)(F)F` was tested, and the Inhibition was 43%.
Work on `COc1cccc(-c2ccc3c(-c4ccc(F)cc4)cnc(N)c3c2)c1.O=CO` yielded an Inhibition of 70%.
`COc1ccccc1CN1CCC(NC(=O)c2ccc(-c3cccc(C(F)(F)F)c3)s2)CC1.O=C(O)C(F)(F)F` was tested, and the Inhibition was 12%.
With `O=C(Cn1c(CCc2cccc(F)c2F)cc(=O)c2ccccc21)N(Cc1ccc(-c2ccc(C(F)(F)F)cc2)cc1)C1CCN(CCN2CCOCC2)CC1.O=C(O)C(O)C(O)C(=O)O` the Inhibition was 41%.
Work on `CCCN(CCC)CCOc1ccc(C(O)(C#CC(O)(c2ccc(OCCN(CCC)CCC)cc2)c2cccc(Cl)c2)c2cccc(Cl)c2)cc1` (centres undefined) yielded an Inhibition of 98%.
In the case of `N#Cc1cccc(C(=O)Nc2cccc(-c3ccc(C(=O)NCCCN4CCOCC4)cc3)c2)c1`, the Inhibition is reported as 21%.
`COc1cccc(OC)c1-c1ccccc1NC(=O)N1CCCc2cc(C)ccc21` showed an Inhibition of 84%.
For `Nc1nc(N)c2c(ccc3c2ccn3Cc2ccccc2)n1`, the Inhibition was 94%.
Work on `CCOc1ccc(N(CC)S(=O)(=O)c2cc(Br)cc3c2N(C(=O)C2CC2)CC3)cc1` yielded an Inhibition of 97%.
Work on `O=C(Nc1ccc2c(c1)OCO2)NC1CCN(c2ccnc(NCc3ccc(F)cc3)n2)CC1` yielded an Inhibition of 15%.
`CC(C)(C)c1ccc(NC(=O)c2cccc(CN3CCN(Cc4cccc(O)c4)CC3)c2)cc1.O=C(O)C(F)(F)F` was tested, and the Inhibition was 3%.
`CN1CCCC(CN2CCN(Cc3ccc(-c4ccc(-c5nc6cc(F)ccc6[nH]5)s4)cc3)CC2)C1.O=C(O)C(F)(F)F` (centres undefined) gave an Inhibition of 100%.
Work on `CO/C(=C\C=C\c1cc2cc(Cl)c(Cl)cc2[nH]1)C(=O)NCCCN1CCN(Cc2ccccc2)CC1` yielded an Inhibition of 65%.
Compound `Cl.c1ccc(-c2nc3ccccc3[nH]2)c(Nc2ccnc3cc(-c4nccs4)ccc23)c1` has an Inhibition of 98%.
Compound `COc1cccc2cc(C(=O)N[C@@H](CC(C)C)C(=O)N[C@H](C=NN(C)C(=O)OC(C)(C)C)Cc3ccccc3)oc12` has an Inhibition of 89%.
Work on `Cc1[nH]n(-c2cccc(C(F)(F)F)c2)c(=O)c1-c1ccc(Cl)cc1` yielded an Inhibition of 25%.
For `COc1ccc(-c2cc(C(=O)N[C@@H](CC3CCCCC3)C(=O)NC3CCCc4ccccc43)ccc2O)cc1` (some centres undefined), the Inhibition was 97%.
`N#Cc1cc(C(=O)Nc2ccccc2)c(N)nc1SCC(=O)Nc1ccc(Br)cc1` was tested, and the Inhibition was 66%.
`Cc1ccccc1NC(=O)NC1CCN(CCCCCNC(=O)/C=C/c2ccc(Cl)c(Cl)c2)CC1` showed an Inhibition of 20%.
Work on `CC(C)N1CCC(NCc2ccc(-c3ccc(Cl)cc3)cc2)CC1` yielded an Inhibition of 48%.
`Br.N=C(N)Nc1nc(-c2cccc(NC(=O)C(F)(F)F)c2)cs1` showed an Inhibition of 24%.
With `CCn1ccc2c(N3CCCS3(=O)=O)cc(C(=O)N[C@@H](Cc3ccccc3)[C@H](O)CNC(C)(C)CCCC(C)C)cc21` the Inhibition was 98%.
`CCCCOc1c(CCC)cc(Cc2cnc(N)nc2N)cc1CCC.Cl` was tested, and the Inhibition was 0%.
`CCc1cn2c3c(cc(C(=O)N[C@@H](Cc4cccc(Cl)c4)[C@H](O)CNC4CC4)cc13)N(C)S(=O)(=O)CC2.O=CO` showed an Inhibition of 98%.
For `Cc1cc(Nc2ccc(C)c(Cl)c2)n2ncnc2n1`, the Inhibition was 91%.
`O=C(/C=C/c1ccc(Cl)c(Cl)c1)NCCCCCN1CCC(NC(=O)Nc2cccc(Cl)c2)CC1` was tested, and the Inhibition was 13%.
`CCOC(=O)c1cc(C(=O)NCCCCN2CCC(c3ccc(CC)cc3OCC)CC2)ccc1-c1ccc(C(F)(F)F)cc1` showed an Inhibition of 71%.
`NC(=O)COc1cccc2c1CCN(CCN1CCC(NC(=O)c3ccc(-c4ccc(Cl)cc4)cc3)CC1)C2` showed an Inhibition of 6%.
